Results on 20 compounds are retold here after PubChem BioAssay (NCATS).

Values without a mark were called inactive. Results filed as inconclusive are left out. Active and inactive are the calls of the source. Calls come from the whole dose curve; as a rule, active = well fitted curve in the direction sought with a large enough effect; inconclusive = small, poorly fitted or top-dose-only effect, or another doubt; inactive = no such curve, though single readings can be large; an effect the other way counts as inactive or inconclusive.

Test [1] addresses Glutathione peroxidase 1 (Homo sapiens) (UniProt P07203). The test can be described thus: Primary qHTS Assay for Inhibitors of Recombinant Selenoprotein Glutathione Peroxidase 1 (GPX1) (AID 1845191). Note: nearly all actives have a fitted effect of over 65% in size. In short, it runs like this:
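GPX1 10 nM, GR 100 nM, GSH 1 mM, NADPH 0.5 mM, CHP 0.5 mM (final). 30-min cpd preincubation, RT. Ex340/Em450 read t=0, t=15 min.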
(In general: Quantitative high-throughput screening tests each substance at several concentrations.)

Test [2] concerns the target Phospholipid hydroperoxide glutathione peroxidase GPX4 (Homo sapiens) (UniProt P36969). The test can be described thus: Primary qHTS Assay for Inhibitors of Recombinant Selenoprotein Glutathione Peroxidase 4 (GPX4) (AID 1845192). Note: series mostly up to about 50 µM; nearly all actives have a fitted effect of over 65% in size. In outline: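 qHTS, GR-coupled: GPX4 200 nM + cpd 30 min RT → GSH 1 mM, NADPH 0.5 mM, GR 100 nM → CHP 0.5 mM start; fluor 340/450 at t0 and t15 min; no-enzyme wells as control.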

For test [3], the target named is Luciferin 4-monooxygenase (Photinus pyralis) (UniProt P08659). The test can be described thus: Primary firefly luciferase (FLuc) qHTS assay for identification of artifact compounds. (AID 1845220). Note: nearly all actives have a fitted effect of over 60% in size. In short, it runs like this: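 Reaction readout was CCD-imaged luminescence, taken 5 min after adding 10 nM purified firefly enzyme to compound-treated wells holding 10 uM luciferin and ATP in pH 7.6 buffer.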

Test [4] can be described thus: Primary fluorescence-based thiol-reactive (MSTI) qHTS assay for identification of artifact compounds. (AID 1845221). Note: nearly all actives have a fitted effect of over 65% in size. Note: potency is the fitted concentration of half-maximal effect. In short, it runs like this:
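Probe: MSTI 4 uM, PBS pH 7.4, 2% DMSO. Incubation 1 h, RT, light-protected. Readout fluorescence 525/598 nm.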

The test system of test [5] is Nanoluciferase (engineered Oplophorus gracilirostris luciferase). The test can be described thus: Primary Nanoluciferase (NLuc) qHTS assay for identification of artifact compounds. (AID 1845222). Note: potency is the fitted concentration of half-maximal effect. In outline: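 Concentration-response data were obtained by luminescence after 5 min with Nano-Glo substrate at 1:100. The enzyme was diluted S16 NLuc-expressing cell medium, preincubated with compound for 15 min at RT. Curves were fitted with a 4-parameter Hill model.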

Test [6] is described as follows: Primary redox qHTS assay for identification of artifact compounds. (AID 1845223). In short, it runs like this: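 Redox-cycling detection via DTT (250 uM final) oxidation coupled to Amplex Red (25 uM)/HRP (250 mU/mL) in HBSS. 15 min preincubation plus 30 min after DTT, room temperature. Ex/Em 525/598 nm; 4-parameter Hill fit against DMSO and 10 uM DA3003.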

Phospholipid hydroperoxide glutathione peroxidase GPX4 (Homo sapiens), sequence (P36969 whole entry, looked up): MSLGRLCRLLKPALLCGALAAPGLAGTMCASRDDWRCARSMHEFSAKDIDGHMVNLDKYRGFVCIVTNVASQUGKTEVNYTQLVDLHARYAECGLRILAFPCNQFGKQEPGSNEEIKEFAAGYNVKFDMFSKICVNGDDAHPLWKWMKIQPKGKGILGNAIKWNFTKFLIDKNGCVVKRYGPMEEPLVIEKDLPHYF
Glutathione peroxidase 1 (Homo sapiens), sequence (P07203 whole entry, looked up): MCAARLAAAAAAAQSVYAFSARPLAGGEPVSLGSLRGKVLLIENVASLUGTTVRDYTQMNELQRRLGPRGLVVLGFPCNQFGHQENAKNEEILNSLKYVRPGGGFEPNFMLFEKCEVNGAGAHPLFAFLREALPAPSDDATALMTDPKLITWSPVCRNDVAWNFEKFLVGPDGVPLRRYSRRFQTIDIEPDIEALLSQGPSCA

Consider `CN1C2CCC1CC(OC(=O)[C@H](CO)c1ccccc1)C2` (stereo not given in full), for which the Potency entry in test [1], in test [2], in test [3], in test [4], in test [5] and in test [6] was “inactive” throughout.
In the case of `CCOC(=O)c1sc(NC(=O)[C@H](C(C)C)n2c(=O)[nH]c3ccccc3c2=O)nc1C`, the Potency entry in test [1], in test [2], in test [3], in test [4], in test [5] and in test [6] was “inactive” each time.
Turning to `O=c1[nH]ccc2cc(OC3CCNCC3)ccc12`, the Potency entry in test [1], in test [2], in test [3], in test [4], in test [5] and in test [6] was “inactive” in each case.
For the compound `CCC(C)C(=O)OC1CC(C)C=C2C=CC(C)C(CCC(O)CC(O)CC(=O)O)C21` (stereo not given), the Potency entry in test [1], in test [2], in test [3], in test [4], in test [5] and in test [6] was “inactive” each time.
As to `COC(=O)[C@H](O)[C@H]1C(C)(C)[C@H](OC(=O)C(C)C)[C@@]2(O)C(=O)[C@]1(C)C1CC[C@]3(C)C(CC(=O)O[C@H]3c3ccoc3)[C@]13O[C@@H]32` (stereo not given in full), the Potency result in test [1], in test [2], in test [3], in test [4], in test [5] and in test [6] was “inactive” throughout.
With `C=C1C(=O)OC2CC(C)=C(C(C)CCCO)C(O)C12` (stereo not given), the Potency result in test [1], in test [2], in test [3], in test [5] and in test [6] was “inactive” in each case. Also, in test [4], the Potency is 5.97 µM (active).
Regarding `Cc1noc(=O)c2ccc(NC(=O)C(O)(CC(C)(C)c3cccc4c3OCC4)C(F)(F)F)cc12` (stereo not given), the Potency result in test [1], in test [2], in test [3], in test [4], in test [5] and in test [6] was “inactive” throughout.
Take `Cc1csc(NC(=O)c2ccc(COc3cccc(Cl)c3)o2)n1`: the Potency entry in test [1], in test [2], in test [3], in test [4], in test [5] and in test [6] was “inactive” in each case.
For the compound `NC(=O)c1cccc(-c2cc(OC(=O)NC3CCCCC3)ccc2O)c1`, the Potency entry in test [1], in test [2], in test [3], in test [4], in test [5] and in test [6] was “inactive” each time.
Consider `COC1/C=C/C(C)(O)C(SCC(N)C(=O)O)CC(=O)OC(C)C(C)CC/C=C/1C` (stereo not given), for which the Potency entry in test [1], in test [2], in test [3], in test [4], in test [5] and in test [6] was “inactive” each time.
Consider `Cc1noc(-c2ccc(-c3ccc(CC(=O)O)cc3)cc2)c1NC(=O)O[C@H](C)c1ccccc1`, for which the Potency result in test [1], in test [2], in test [3], in test [4] and in test [6] was “inactive” throughout. For the same compound, in test [5], the Potency was 10.7 µM (active).
As to `N=c1nc2n(cc1F)C1OC(CO)C(O)C1O2` (stereo not given), the Potency entry in test [1], in test [2], in test [3], in test [4], in test [5] and in test [6] was “inactive” throughout.
Regarding `COC(=O)C1=CO[C@@H](O)C2C(CO)=CCC12` (stereo not given in full), the Potency entry in test [1], in test [2], in test [3], in test [4], in test [5] and in test [6] was “inactive” in each case.
Consider `COc1ccc(-c2nc(-c3ccc(-c4cccc(Cl)c4)o3)[nH]c2-c2ccc(OC)cc2)cc1`, for which the Potency result in test [1], in test [2], in test [3], in test [5] and in test [6] was “inactive” throughout. In addition, the Potency in test [4] was 4.23 µM (active).
Consider `CC(=O)O[C@@H](CO[C@@H]1O[C@H](CO)[C@H](O)[C@H](O)[C@H]1O)[C@]1(C)C=C2CC[C@@H]3C(C)(C)[C@@H](O)CC[C@@]3(C)[C@@H]2CC1`, for which the Potency result in test [1], in test [2], in test [3], in test [4], in test [5] and in test [6] was “inactive” throughout.
With `CC(=O)O[C@H]1CC[C@H](C)[C@@]2(C)[C@H](OC(C)=O)c3c(C)coc3C(=O)[C@H]12`, the Potency result in test [1], in test [2], in test [3], in test [4], in test [5] and in test [6] was “inactive” throughout.
Take `C/C=C1\[C@H](O[C@@H]2O[C@H](CO)[C@@H](O)[C@H](O)[C@H]2O)OC=C(C(=O)OC)[C@H]1CC(=O)OC[C@H]1O[C@@H](OCCc2ccc(O)cc2)[C@H](O)[C@@H](O)[C@@H]1O`: the Potency result in test [1], in test [2], in test [3], in test [5] and in test [6] was “inactive” each time. The Potency in test [4] is 2.24 µM (active).
`Cc1cccc(C)c1OCc1cc(C(=O)N2CCC(c3ccncc3)CC2)no1`: the Potency result in test [1], in test [2], in test [3], in test [4], in test [5] and in test [6] was “inactive” each time.
As for `Cc1cc(Nc2cc(N3CCN(C)CC3)nc(/C=C/c3ccccc3)n2)n[nH]1`, the Potency result in test [1], in test [2], in test [3], in test [4], in test [5] and in test [6] was “inactive” throughout.
In the case of `O=S(=O)(c1ccccc1)c1cnc2c(N3CCNCC3)cccc2c1`, the Potency entry in test [1], in test [2], in test [3], in test [4], in test [5] and in test [6] was “inactive” in each case.
